Test results from PubChem BioAssay (NCATS).
Values joined by “and” are separate entries in the source; they are usually repeats but may differ in a detail not shown here. Equal entries are not always repeated. Records with an inconclusive call do not appear. Active and inactive are the calls of the source. Unless noted, calls follow the shape of the dose curve; as a rule, active = well fitted curve in the direction sought with a large enough effect; inconclusive = small, poorly fitted or top-dose-only effect, or another doubt; inactive = no such curve, though single readings can be large; an effect the other way counts as inactive or inconclusive.

How the values were obtained:
[1] = Primary qHTS for inhibitors of La Crosse Virus (LACV) - induced cell death in SH-SY5Y cells (AID 1508616);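 also: top concentration of the series differs between compounds; higher means more rescue of cells from virus-induced death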
Procedure, shortened: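 SH-SY5Y, 6000 cells/well; cpd via pin tool in DMSO; LACV 0.01 MOI; 6 d 37C 5% CO2; ATPLite, 5 min RT; luminescence normalized to ±virus DMSO controls.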

[2] = molecular target: Calcium and integrin-binding protein 1 (Homo sapiens) (UniProt Q99828); experiment: Validation qHTS for Identification of Calcium Integrin Binding protein 1 (CIB1) Competitor (AID 1508618)
Chain of Calcium and integrin-binding protein 1 (Homo sapiens) (Q99828 whole entry, looked up): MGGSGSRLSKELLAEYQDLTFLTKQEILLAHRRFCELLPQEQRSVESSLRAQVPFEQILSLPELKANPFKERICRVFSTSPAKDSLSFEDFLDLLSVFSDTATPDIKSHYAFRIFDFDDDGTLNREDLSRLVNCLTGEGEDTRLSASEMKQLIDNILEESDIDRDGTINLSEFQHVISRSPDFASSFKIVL
Procedure, shortened: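 In this qHTS validation, the LOPAC set (up to 114 uM) was tested for blocking CIB1 binding to a fluorescein-tagged alphaIIb peptide, with FP detection at 480/540 nm.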

[3] = molecular target: Calcium and integrin-binding protein 1 (Homo sapiens) (UniProt Q99828); experiment: Primary qHTS for Identification of Calcium Integrin Binding Protein 1 (CIB1) Competitor (AID 1508620);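 also: GST tagged CIB1 binding a fluorescein labelled alphaIIb integrin peptide tracer; top concentration of the series differs between compounds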
Procedure, shortened: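 Fluorescence polarization competition: GST-tagged CIB1 (1 uM final) preincubated with compound 15 min at room temperature, then FITC-labelled alphaIIb peptide (100 nM final) added. After 15 min at room temperature, polarization read at Ex 480/Em 540.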

[4] = A High-Content qHTS Against Drug Library for the Identification of Small Molecules that Inhibit DYT1 Early Onset Primary Dystonia-Associated Cell Pathology (AID 1645839; calls by dose curve; also: series mostly up to about 46 µM)
Procedure, shortened: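 Cells were seeded and left for 24 h, then dosed with compound alongside tetracycline induction of mutant EGFP-TorsinA. They were incubated for 48 h, fixed in 4% paraformaldehyde, permeabilized and imaged for mislocalization (%pathology) and cell count.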

[5] = molecular target: Cytochrome P450 2C9 (Homo sapiens) (UniProt P11712); experiment: Cytochrome P450 family 2 subfamily C member 9 (CYP2C9) small molecule antagonists: luciferase biochemical (cell-free) qHTS assay (AID 1645842; active = well fitted curve in the direction sought with a large enough effect in the repeat runs; an effect the other way counts as inactive or inconclusive; also: nearly all actives have a fitted effect of over 55% in size; also: potency is read from the fitted curve at half-maximal effect)
Chain of Cytochrome P450 2C9 (Homo sapiens) (P11712 whole entry, looked up): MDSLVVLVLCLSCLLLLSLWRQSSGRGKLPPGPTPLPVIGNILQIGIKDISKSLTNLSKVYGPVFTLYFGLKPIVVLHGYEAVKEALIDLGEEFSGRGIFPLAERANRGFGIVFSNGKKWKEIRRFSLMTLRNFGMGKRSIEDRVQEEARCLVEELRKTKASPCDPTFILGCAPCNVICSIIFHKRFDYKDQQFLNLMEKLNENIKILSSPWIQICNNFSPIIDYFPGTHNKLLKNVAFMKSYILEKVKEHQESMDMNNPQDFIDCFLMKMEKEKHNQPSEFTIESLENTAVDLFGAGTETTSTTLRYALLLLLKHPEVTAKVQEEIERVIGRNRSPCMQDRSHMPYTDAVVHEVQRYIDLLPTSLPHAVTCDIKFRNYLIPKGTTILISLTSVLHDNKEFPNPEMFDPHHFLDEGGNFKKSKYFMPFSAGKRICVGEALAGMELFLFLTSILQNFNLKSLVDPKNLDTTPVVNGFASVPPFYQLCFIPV
Procedure, shortened: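 P450-Glo CYP2C9 system: proluciferin substrate with enzyme in mix containing 0.4% BSA, 10 min at room temperature, then NADPH regeneration solution added and incubated 1 h at 37C. Detection reagent stopped reaction; luminescence read after 20 min as RLU.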

Papain (Carica papaya) = Papain (Carica papaya) (UniProt P00784); experiment: Primary qHTS assay for inhibitors of the protease papain (AID 1645873);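 also: papain turnover of Z-FR-AMC read as the AMC fluorescence gain over 10 min; series mostly up to about 50 µM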
Chain of Papain (Carica papaya) (P00784 whole entry, looked up): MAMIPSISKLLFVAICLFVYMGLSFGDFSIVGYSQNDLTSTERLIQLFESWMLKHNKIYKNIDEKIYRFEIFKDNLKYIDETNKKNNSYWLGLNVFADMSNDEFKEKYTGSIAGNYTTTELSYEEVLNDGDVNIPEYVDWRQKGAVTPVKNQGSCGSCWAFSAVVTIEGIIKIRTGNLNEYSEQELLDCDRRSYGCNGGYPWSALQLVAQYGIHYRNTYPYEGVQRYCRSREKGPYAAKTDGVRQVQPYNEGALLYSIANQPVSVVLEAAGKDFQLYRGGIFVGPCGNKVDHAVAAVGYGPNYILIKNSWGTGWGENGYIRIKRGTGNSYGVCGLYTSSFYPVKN

[6] = molecular target: Cytochrome P450 2D6 (Homo sapiens) (UniProt P10635); experiment: Cytochrome P450 family 2 subfamily D member 6 (CYP2D6) small molecule antagonists: luciferase biochemical (cell-free) qHTS assay (AID 1645840; active = well fitted curve in the direction sought with a large enough effect in the repeat runs; an effect the other way counts as inactive or inconclusive; also: nearly all actives have a fitted effect of over 55% in size; also: potency is read from the fitted curve at half-maximal effect)
Chain of Cytochrome P450 2D6 (Homo sapiens) (P10635 whole entry, looked up): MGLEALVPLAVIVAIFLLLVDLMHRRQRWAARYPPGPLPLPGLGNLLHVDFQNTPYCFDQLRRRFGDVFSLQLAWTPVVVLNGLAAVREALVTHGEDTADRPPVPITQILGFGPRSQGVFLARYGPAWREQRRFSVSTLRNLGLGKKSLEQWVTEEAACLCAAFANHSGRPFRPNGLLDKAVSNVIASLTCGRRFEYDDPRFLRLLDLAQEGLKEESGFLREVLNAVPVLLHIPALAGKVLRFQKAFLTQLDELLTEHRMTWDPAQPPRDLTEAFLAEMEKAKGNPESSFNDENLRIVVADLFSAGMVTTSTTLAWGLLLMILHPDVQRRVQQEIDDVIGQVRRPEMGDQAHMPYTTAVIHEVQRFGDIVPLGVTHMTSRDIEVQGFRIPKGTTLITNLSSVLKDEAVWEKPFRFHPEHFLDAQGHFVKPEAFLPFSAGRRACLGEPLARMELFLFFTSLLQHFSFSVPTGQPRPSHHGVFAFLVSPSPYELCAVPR
Procedure, shortened: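 P450-Glo CYP2D6 system: proluciferin substrate converted by enzyme to luciferin, read by luminescence proportional to activity. Enzyme-substrate mix with compound 10 min at room temperature, then NADPH regeneration 1 h before detection reagent.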

[7] = Primary qHTS for inhibitors of nuclear receptor binding SET domain protein 2 (NSD2) in an isogenic RCH-ACV NSD2 p.E1099K mutant (9B) (AID 1645876); also: nearly all actives have a fitted effect of over 70% in size
[8] = Primary qHTS for inhibitors of nuclear receptor binding SET domain protein 2 (NSD2) in an RCH-ACV wild type WT cells (2C) (AID 1645877); also: nearly all actives have a fitted effect of over 70% in size
[9] = molecular target: Calcium and integrin-binding protein 1 (Homo sapiens) (UniProt Q99828); experiment: Confirmatory qHTS for Identification of Calcium Integrin Binding Protein 1 (CIB1) Competitor (AID 1508617); also: nearly all actives have a fitted effect of over 65% in size
Procedure, shortened: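 Binding competition between test compounds and fluorescent alphaIIb peptide for 1 uM CIB1-GST is monitored by FP at 480/540 nm. Final compound range is up to 114 uM; unlabeled peptide serves as reference competitor.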

[10] = molecular target: Cytochrome P450 3A4 (Homo sapiens) (UniProt P08684); experiment: Cytochrome P450 family 3 subfamily A member 4 (CYP3A4) small molecule antagonists: luciferase qHTS assay (AID 1645841; active = well fitted curve in the direction sought with a large enough effect in the repeat runs; an effect the other way counts as inactive or inconclusive; also: nearly all actives have a fitted effect of over 45% in size)
Chain of Cytochrome P450 3A4 (Homo sapiens) (P08684 whole entry, looked up): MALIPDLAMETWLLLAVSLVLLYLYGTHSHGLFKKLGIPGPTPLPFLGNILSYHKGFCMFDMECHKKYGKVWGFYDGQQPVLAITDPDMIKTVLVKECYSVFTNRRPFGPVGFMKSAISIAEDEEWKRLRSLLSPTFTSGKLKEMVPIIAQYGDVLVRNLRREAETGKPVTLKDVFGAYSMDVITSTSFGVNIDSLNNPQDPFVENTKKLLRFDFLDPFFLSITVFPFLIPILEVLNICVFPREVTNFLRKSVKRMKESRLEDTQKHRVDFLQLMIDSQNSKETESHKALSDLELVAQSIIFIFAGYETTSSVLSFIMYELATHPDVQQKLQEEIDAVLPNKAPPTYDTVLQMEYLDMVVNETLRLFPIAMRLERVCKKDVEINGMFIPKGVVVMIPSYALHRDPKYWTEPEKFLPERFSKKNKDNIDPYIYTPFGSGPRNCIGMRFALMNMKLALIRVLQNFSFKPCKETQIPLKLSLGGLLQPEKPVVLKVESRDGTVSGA
Procedure, shortened: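 P450-Glo CYP3A4 enzyme with proluciferin substrate preincubated 10 min with compound at room temperature, then NADPH regeneration 1 h. Luciferin detection reagent added for 20 min; luminescence recorded. Ketoconazole positive control.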

[11] = molecular target: Rap guanine nucleotide exchange factor 3 (Homo sapiens) (UniProt O95398); experiment: Counterscreen qHTS for agonist of cAMP-regulated guanine nucleotide exchange factor 3 (EPAC1) (AID 1645889); also: nearly all actives have a fitted effect of over 40% in size
Procedure, shortened: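 Rap1B–BODIPY-GDP (250 nM) with 50 uM GDP; compounds pin-transferred to 9.74 nM–152 uM final (activator) or from 7.32 nM upwards (inhibitor). Fluorescence Ex/Em 480/540 nm read at 5 and 30 min, then after adding cAMP or buffer, at room temperature.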

Measured: Potency

CCCCNc1c(C(=O)OCC)c(C)nc2c1cnn2CC
inactive: [1] | [2] | [3] | [4] | Papain (Carica papaya)
active: [5] 17400 nM

Cc1ccc(=O)n(-c2ccccc2)c1
inactive: [1] | [2] | [3] | [4] | [6] | [5] | Papain (Carica papaya) | [7] | [8]

c1ccc2c(c1)CCCC2C1=NCCN1 (centres undefined)
inactive: [1] | [2] | [3] | [4] | Papain (Carica papaya) | [7]

C[N+](C)(C)CCCCCCCCCC[N+](C)(C)C
inactive: [1] | [2] | [3] | [4] | [6] | [5] | Papain (Carica papaya) | [7] | [8]

COc1ccc2c(c1OC)C(=O)O[C@@H]2[C@H]1c2c(cc3c(c2OC)OCO3)CCN1C
active: [6] 4.9 µM | [5] 110 nM
inactive: [1] | [2] | [3] | [4] | Papain (Carica papaya)

CC(C)[N+](C)(CCOC(=O)C1c2ccccc2Oc2ccccc21)C(C)C
active: [6] 0.309 µM
inactive: [1] | [2] | [3] | [4] | [5] | Papain (Carica papaya) | [7]

C[C@]12CCC(=O)C=C1CC[C@@H]1[C@@H]2C(=O)C[C@@]2(C)[C@H]1CC[C@]2(O)C(=O)CO
inactive: [1] | [2] | [3] | [4] | [6] | [5] | [7] | [8]

CCN(CC)CCOCCOC(=O)C1(c2ccccc2)CCCC1
inactive: [1] | [2] | [3] | [4] | [5] | Papain (Carica papaya) | [7]

O=C1CC2(CCCC2)CC(=O)N1CCCCN1CCN(c2ncccn2)CC1
active: [6] 17.4 µM and 13.5 µM
inactive: [1] | [2] | [3] | [4] | [5] | Papain (Carica papaya) | [7]

NC(=O)c1cn(Cc2c(F)cccc2F)nn1
inactive: [1] | [2] | [3] | [4] | [6] | [5] | Papain (Carica papaya) | [7]

C[n+]1cc2c3c(ccc2c2ccc4cc5c(cc4c21)OCO5)OCO3
inactive: [9]

O=C1NCN(c2ccccc2)C12CCN(CCCC(c1ccc(F)cc1)c1ccc(F)cc1)CC2
inactive: [10]

CCOC(=O)C1=C(C)NC(C)=C(C(=O)OC)C1c1cccc(Cl)c1Cl (centres undefined)
inactive: [11]
